# ALR inh – blocks human ALR sulfhydryl oxidase activity; hit rate 3.8% among 290,000; P55789; purified ALR, DTT oxidation, H2O2 HRP-luminol luminescence; AID 485317; inhibition, % (test concentration not listed);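 active = mean replicate inhibition above about 79%, with every replicate also reaching it, limit read from the data; inconclusive = only one of the two criteria met; inactive = mean below limit and not every replicate reaching it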
# CaV13 ICDI inh – Primary screen for inhibitors of IQ motif and Ca2+-dependent inactivation inhibitor domain binding in CACNA1D, Förster resonance energy transfer in living cells, …; inhibition, % at 12.3 µM; HEK cells, CFP/YFP FRET ICDI-IQ, plate reader, 10 min; percent FRET-ratio fall versus neutral wells; AID 743397; hit rate 0.098% among 340,000;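 active = mean replicate inhibition of at least 30% and at least 1% of replicates passing that level; inconclusive = only one of the two criteria is met; inactive = neither criterion is met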;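 also: 0% = median of the neutral control wells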
# PolyA inh – blocks polyadenylation in yeast reporter cells; activity score, % at 12 µM; S. cerevisiae SKY197-pL101 polyadenylation reporter, beta-gal luminescence; efflux-impaired pdr1/pdr3 knockout yeast; score 100 = 6 SD above DMSO; hit rate 0.02% among 300,000;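 active = lowest replicate activity score at least 50, where 100 means six control SD above control mean; inconclusive = lowest score under 50 but half or more replicates reach 50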;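 also: yeast exposed to compound for 9 h at 30 °C; higher score means more reporter readthrough which indicates perturbed polyadenylation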
# IDE cell activ – boosts human insulin-degrading enzyme activity in HEK cells; P14735; FAbeta-B cleavage, fluorescence polarization; 0% vehicle, 100% cell-free pure enzyme wells; activation, % at 5.96 µM; hit rate 0.073% among 340,000;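 active = activation above the mean of all tested compounds plus 3 SD, set per screening campaign, cut at about 17% in these data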
# Target sequence (P14735 whole entry, looked up): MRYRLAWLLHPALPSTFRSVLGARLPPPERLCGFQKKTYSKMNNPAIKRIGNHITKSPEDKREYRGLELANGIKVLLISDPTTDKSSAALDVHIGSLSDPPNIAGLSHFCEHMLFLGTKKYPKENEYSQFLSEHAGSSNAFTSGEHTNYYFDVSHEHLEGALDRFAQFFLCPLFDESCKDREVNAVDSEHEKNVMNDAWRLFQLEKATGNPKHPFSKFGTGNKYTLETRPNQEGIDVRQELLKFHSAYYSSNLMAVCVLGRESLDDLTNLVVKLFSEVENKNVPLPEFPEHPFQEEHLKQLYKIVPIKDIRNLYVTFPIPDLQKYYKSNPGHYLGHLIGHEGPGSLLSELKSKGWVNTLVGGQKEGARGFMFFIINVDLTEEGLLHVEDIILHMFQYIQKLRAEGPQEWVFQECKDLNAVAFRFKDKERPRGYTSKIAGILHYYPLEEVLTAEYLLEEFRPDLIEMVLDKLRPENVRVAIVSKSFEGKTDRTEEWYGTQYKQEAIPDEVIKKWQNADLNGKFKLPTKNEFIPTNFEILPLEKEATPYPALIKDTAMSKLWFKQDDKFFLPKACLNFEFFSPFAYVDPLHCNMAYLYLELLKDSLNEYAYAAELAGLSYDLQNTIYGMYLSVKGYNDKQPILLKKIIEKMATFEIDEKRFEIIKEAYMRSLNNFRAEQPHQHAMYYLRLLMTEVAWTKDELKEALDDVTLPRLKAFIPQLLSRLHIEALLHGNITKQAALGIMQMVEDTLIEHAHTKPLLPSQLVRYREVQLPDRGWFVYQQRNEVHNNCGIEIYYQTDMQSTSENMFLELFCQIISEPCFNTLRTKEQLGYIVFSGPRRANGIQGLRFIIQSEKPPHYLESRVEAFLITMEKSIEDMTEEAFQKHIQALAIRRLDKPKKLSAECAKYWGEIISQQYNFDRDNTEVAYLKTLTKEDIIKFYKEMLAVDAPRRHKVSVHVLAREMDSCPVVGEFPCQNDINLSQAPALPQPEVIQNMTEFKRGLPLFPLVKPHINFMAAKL
# PfM18AAP inh – PfM18AAP enzyme inhibition; inhibition, % at 7.35 µM; recombinant PfM18AAP, H-Glu-NHMec fluorogenic cleavage; AID 1822; hit rate 1.2% among 290,000;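 active = inhibition above the campaign mean inhibition over all tested compounds plus 3 SD, cut at about 28% in these data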;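 also: 0% = plate median of test compound wells and 100% = 2 mM ZnCl2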
# IDE inh – inhibitors of human insulin-degrading enzyme in cells; P14735; HEK cells, FAbetaB cleavage, fluorescence polarization; inhibition, % at 5.59 µM; hit rate 0.41% among 320,000; AID 434962;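 active = percent inhibition above the average of all tested compounds plus 3 SD, set per screening campaign, cut at about 16% in these data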;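 also: IDE supplied by intact live HEK cells; FP after avidin binding of uncleaved biotin substrate so inhibition keeps polarization high; 0% = DMSO wells and 100% = 60 µM reference IDE inhibitor Ii1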
# * hit, by the source's call; u = inconclusive; x = no result given. A selection: hits, their analogues and other compounds. The true share with any hit is near 4.1%.
SMILES,ALR inh,CaV13 ICDI inh,PolyA inh,IDE cell activ,PfM18AAP inh,IDE inh
O=c1cc(-c2ccc(O)c(O)c2)oc2cc(O)c([C@@H]3O[C@H](CO)[C@@H](O)[C@H](O)[C@H]3O)c(O)c12,99*,-5,x,1,x,-1
COc1ccc(NC(=O)C(c2ccc(OC)cc2)n2c(=O)c(-c3ccco3)nc3ccccc32)cc1 (centres undefined),x,-6,x,x,x,x
COc1cc(/C=N/NC(=O)CC(=O)NC2CCCCC2)ccc1O,99*,-4,-8,5,-3,-4
O=C(NNC(=O)c1cccs1)c1ccc(Cl)c(S(=O)(=O)N2CCCC2)c1,8,-7,x,2,x,-4
O=C1NC(=Nc2ccccc2)SC1(CO)CO,0,-20,u,4,-1,-1
O=C(CSc1nc2[nH]c(=O)cc(O)c2s1)Nc1ccc(Br)cc1,82*,-2,x,-1,x,0
COc1ccc(C)cc1NC(=O)CCN1CCN(c2ccccc2F)CC1,31,-20,-13,0,2,1
CC(=O)N1CCN(c2ccc(NCc3ccc(-c4cccc(Cl)c4)o3)cc2)CC1,85*,x,x,-3,x,3
NC(=O)CC1(c2ccccc2)CCCCC1,x,-5,x,x,x,x
Cc1ccc(C(=O)N2CCCc3ccccc32)c(F)c1F,-8,-19,-8,1,-2,-2
CCOC(=O)Cn1cncc1-c1ccc([N+](=O)[O-])cc1,97*,-18,8,2,1,1
CCn1c(C)c(C(C)=O)c(N2CCN(c3ccccc3)CC2)nc1=S,97*,x,5,3,15,2
COc1ccc(-c2cc3ccc(O)cc3oc2=O)cc1OC,99*,-1,9,5,7,10
COc1ccccc1NS(=O)(=O)c1ccc(N2CCOCC2)c(N)c1,x,-6,x,4,x,9
COc1cc(/C=N/NC2=NCCCCC2)ccc1O,95*,-15,-6,-4,4,8
CCCCC(=O)N(C)c1c(CC)nc2c(OCCOc3ccccc3)cccn12,x,-5,x,x,x,x
C(=N\Nc1nc2ccccc2[nH]1)/c1c[nH]c2ccccc12,99*,-7,2,1,22,2
Cn1nccc1C(=O)N1CCCC(Nc2ccc(F)cc2)C1 (centres undefined),72,-4,-5,2,8,1
O=C(CCc1ccccc1)NNC(=S)NCCc1ccccc1,15,x,-2,4,5,-1
O=C(CSc1n[nH]c(=O)n1C1CC1)Nc1cc(Cl)ccc1Oc1ccccc1,-10,-7,-4,-3,1,1
Cc1ccc(NC(=O)CSc2nc(=O)cc(N)n2CCc2ccccc2)cc1,99*,-2,13,-3,-1,4
COc1cccc(/C=C/c2[nH]c(=O)[nH]c(=O)c2[N+](=O)[O-])c1O,98*,-2,-7,-1,14,-3
Cc1ccc(S(=O)(=O)c2cc3c(=O)n4ccccc4nc3n(CCc3ccccc3)c2=N)cc1,4,-3,-5,6,-6,3
COc1cc(/C(C)=N\NC(=O)CSc2nc3ccccc3n2C)ccc1O,99*,-7,-3,1,10,-4
O=S(=O)(Nc1ncnc2sc3c(c12)CCC3)c1ccc(Cl)s1,12,x,-13,2,6,-4
SMILES,ALR inh,CaV13 ICDI inh,PolyA inh,IDE cell activ,PfM18AAP inh,IDE inh
Cc1ccc2c(c1)-n1c(nc3cc(Cl)ccc3c1=O)C(Cc1ccccc1)NC2=O (centres undefined),0,x,x,x,x,-4
CCOc1ccc2nc(NCCCNS(=O)(=O)c3ccc(C)cc3)c(C#N)cc2c1,4,32*,-5,0,-1,3
CNC(=O)CSc1nc2[nH]ncc2c(=O)[nH]1,4,-2,0,1,30*,-2
Oc1ccc(/C=N/NC2=NCCCCC2)cc1,99*,-13,-5,10,8,-3
O=C1CCC(C(=O)N(CCO)Cc2ccccc2)CN1CCc1cccc(F)c1 (centres undefined),x,-5,x,x,x,x
C(C#CCN1CCOCC1)#CCN1CCOCC1,x,-6,x,6,x,x
Cc1nc(NCc2ccco2)c2c(C)c(C)sc2n1,97*,-9,-16,-4,8,4
COC(=O)c1ccc(NC(=O)c2ccc(OC(C)=O)c(OC)c2)cc1,39,-7,-17,-2,-12,1
CCOC(=O)C1=C(COC(=O)CC(C)c2ccccc2)NC(=O)NC1C (centres undefined),1,-2,x,6,x,-2
Nc1nc(CSc2nc3ccccc3s2)nc(N2CCOCC2)n1,99*,6,-6,-2,-2,6
O=C(COC(=O)c1ccc(O)cc1)Nc1cccc(S(=O)(=O)NC2=NCCCCC2)c1,-6,-3,21,5,-11,1
CCCn1c(N)c(NCCN2CCOCC2)c(=O)[nH]c1=O,99*,-5,2,6,-9,-2
CCOC(=O)CCNCc1ccc(OC)c(OC)c1,x,-7,-1,6,-14,3
CCCCOc1cccc(NC(=O)CSc2nccn2C)c1,99*,-4,13,2,-17,1
O=C(CCCc1c[nH]c2ccccc12)NCC1COc2ccccc2O1 (centres undefined),98*,-1,-2,3,-12,0
O=C(CCCN1C(=O)/C(=C\c2ccco2)SC1=S)Nc1ccc2ccccc2c1,42,-3,-6,-8,3,1
COc1ccc(-c2nc(CS(=O)(=O)CC(=O)NC3CCC(C)CC3)c(C)o2)cc1 (centres undefined),98*,-3,6,1,-4,-1
Cc1cc(Cl)ccc1OCCCC(=O)NO,99*,-6,5,1,17,0
Cc1cc2nc(/N=C(\N)NC(=O)N3c4ccccc4Sc4ccccc43)nc(C)c2cc1C,92*,-4,x,6,-1,2
Cc1nnc(SCc2cnc(-c3ccc(C(C)C)cc3)s2)n1C,98*,-8,x,-2,1,8
CCc1ccc(NC(=O)c2ccc3ncsc3c2)cc1,x,x,u,x,5,x
CC1(C)CC(=O)C/C(=N\NC(=O)Cc2ccccc2)C1,8,-3,12,4,-2,5
COc1ccc(-n2c(-c3ccc(Cl)cc3)c[nH]c2=S)cc1,40,-15,-2,-13,-2,10
CC(C)c1ccc(NC(=S)NN(c2ccccc2)c2ccccc2)cc1,9,-2,-3,6,3,-5
